A selection: hits, their analogues and other compounds. The true share with any hit is near 2.1%.
INS-1E GSIS act – GLuc luminescence reporter in INS-1E cells, primary screen for activators of glucose-dependent secretion of insulin | INS-1E GLuc reporter insulin secretion, 2-3 h | actives 0.61% (n = 370,000) | activation, % at 16.6 µM | AID 743287;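 active = lowest replicate activation of at least 40%, so every replicate reaches that level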;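 note: 0% = median of neutral control wells and 100% = median of IBMX positive control wells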
PGC1a acetyl inh – modulators of PGC1a acetylation; inhibition, % at 15.6 µM; AID 651687; actives 0.17% (n = 350,000); U2OS PGC1a acetylation, AlphaScreen anti-acetyl-lysine; with virally co-expressed GCN5 acetyltransferase;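 active = every replicate shows inhibition of at least 40%; inconclusive = mean inhibition at least 40% but some replicate below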;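 note: 0% = neutral control wells and 100% = positive control wells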
NSD2 HMT inh – NSD2 (human) methyltransferase inhibition. inhibition, % at 12.5 µM. AID 743445. NSD2 peptide methylation, AlphaScreen, 120 min. O96028. actives 0.54% (n = 310,000); in the data active = inhibition above about 50%
Target sequence (O96028 whole entry, looked up): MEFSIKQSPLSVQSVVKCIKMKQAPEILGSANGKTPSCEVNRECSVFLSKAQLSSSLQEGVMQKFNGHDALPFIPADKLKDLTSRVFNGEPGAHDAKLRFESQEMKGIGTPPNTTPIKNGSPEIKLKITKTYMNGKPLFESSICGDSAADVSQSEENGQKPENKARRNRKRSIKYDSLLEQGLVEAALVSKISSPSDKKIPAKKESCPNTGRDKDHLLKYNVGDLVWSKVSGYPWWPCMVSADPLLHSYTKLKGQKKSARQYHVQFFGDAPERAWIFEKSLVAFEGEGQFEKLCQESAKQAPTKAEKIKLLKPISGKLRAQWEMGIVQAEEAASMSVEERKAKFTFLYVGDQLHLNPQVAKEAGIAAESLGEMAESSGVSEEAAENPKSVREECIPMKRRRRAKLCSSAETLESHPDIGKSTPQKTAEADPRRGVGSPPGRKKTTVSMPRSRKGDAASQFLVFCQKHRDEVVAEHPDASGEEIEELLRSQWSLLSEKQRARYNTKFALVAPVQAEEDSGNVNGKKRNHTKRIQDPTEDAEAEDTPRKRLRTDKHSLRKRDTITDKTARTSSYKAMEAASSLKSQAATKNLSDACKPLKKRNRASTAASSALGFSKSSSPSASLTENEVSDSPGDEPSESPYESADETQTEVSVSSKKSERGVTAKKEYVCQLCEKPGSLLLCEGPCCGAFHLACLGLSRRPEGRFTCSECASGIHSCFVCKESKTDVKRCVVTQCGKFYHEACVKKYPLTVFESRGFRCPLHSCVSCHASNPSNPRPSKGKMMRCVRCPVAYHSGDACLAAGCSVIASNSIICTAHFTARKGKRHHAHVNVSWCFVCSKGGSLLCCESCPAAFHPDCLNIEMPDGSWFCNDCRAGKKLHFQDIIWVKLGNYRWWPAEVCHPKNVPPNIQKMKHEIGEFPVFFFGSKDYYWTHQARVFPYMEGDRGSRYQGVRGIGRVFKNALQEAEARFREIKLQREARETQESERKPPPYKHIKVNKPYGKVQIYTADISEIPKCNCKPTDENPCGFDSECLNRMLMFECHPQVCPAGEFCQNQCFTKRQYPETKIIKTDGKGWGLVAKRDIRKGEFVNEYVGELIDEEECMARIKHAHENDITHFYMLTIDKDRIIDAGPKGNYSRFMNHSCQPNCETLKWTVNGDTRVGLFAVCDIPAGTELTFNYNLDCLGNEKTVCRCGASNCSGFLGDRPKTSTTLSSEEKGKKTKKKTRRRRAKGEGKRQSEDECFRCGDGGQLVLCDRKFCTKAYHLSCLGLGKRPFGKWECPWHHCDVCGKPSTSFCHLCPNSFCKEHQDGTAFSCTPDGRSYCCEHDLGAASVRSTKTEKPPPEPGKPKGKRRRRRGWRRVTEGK
AF4-AF9 inh – MLL-AF4/AF9 protein interaction inhibition; AID 651704; actives 0.47% (n = 350,000); P42568; inhibition, % at 10 µM; AlphaScreen, biotin-AF4 peptide binding to FLAG-AF9;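 active = every replicate reaching a set inhibition limit, whatever the replicate mean, cut at about 25% in these data; inconclusive = mean inhibition reaches that limit but some replicates miss it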;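 note: 0% = plate neutral control median and 100% = total signal loss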
Env fusion inh – inhibitors of HIV Env-mediated cell fusion | HeLa-JRFL Env/CEM21 cell fusion, luciferase | inhibition, % at 12.3 µM | actives 1.1% (n = 360,000) | AID 651610;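 active = mean replicate inhibition score of at least 50 and every replicate individually at or above 50; inconclusive = only one of the two criteria met; inactive = mean below 50 and not all replicates reaching 50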;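 note: 0% = plate neutral controls and 100% = maraviroc near 300 nM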
* = called active by the depositor; i = inactive; ? = inconclusive; . = no result shown; ! = not confirmed by another sample; [ ] = another dose, or the depositor's remark.

SMILES | INS-1E GSIS act | PGC1a acetyl inh | NSD2 HMT inh | AF4-AF9 inh | Env fusion inh
CC1=NN(c2cc(Cl)c(S(=O)(=O)O)cc2Cl)C(=O)C1 | . | 0 | 6 | 4 | 14
Cc1ccccc1-c1ccc(C2[C@@H]3CN(C(=O)Nc4cccc(F)c4)C[C@H]2N3)cc1 (stereo not given in full) | 93*! | -41 | . | 4 | .
C[C@@H]1CCCCO[C@@H](CN(C)C(=O)NC2CCCCC2)[C@@H](C)CN([C@H](C)CO)C(=O)c2cc(NC(=O)CCCN(C)C)ccc2O1 | 14 | 10 | . | -1 | -12[16.7 µM]
CCCCC1(Cc2ccc([N+](=O)[O-])cc2)C(=O)N(c2ccccc2)N(c2ccccc2)C1=O | . | -21 | -1 | . | 133*
O=C(NCc1cccnc1)c1ccc(-c2ccc(Cl)cc2)o1 | 1 | . | 0 | -2 | 8
CCOc1ccc2[nH]c3c(NCCOC)ncnc3c2c1 | -2 | . | -1 | 7 | -12
O=S(=O)(c1ccccc1)N1CCC(O)(CSc2ccc(Cl)cc2)CC1 | . | 0 | -3 | . | 61*
COc1ccc(C(=O)NC(C)c2nc3ccccc3n2C)cc1OC (stereo not given) | . | 5 | 0 | . | -30
COc1ccc2c3c(n(C)c2c1)[C@@H](CO)N(CC1CC1)CC31CN(Cc2ccc(F)cc2)C1 | -8 | -22 | . | 30* | .
COc1ccc(-n2c(C)cc(C=O)c2C)cc1Cl | . | 11 | 8 | . | -215
COc1cccc(C(O)c2nc(-c3cccc4cccnc34)cs2)c1 (stereo not given) | . | -3 | -1 | 4 | 3
COC(=O)[C@@]12CCCCN1[C@H](c1ccc(-c3ccc(Cl)c(Cl)c3)cc1)[C@H]1C(=O)N(C)C(=O)[C@H]12 | -9 | 2 | . | -15 | 17
CCOC(=O)c1c(CSc2ccc(CC)cc2)oc2ccc(O)c(CN(C)C)c12 | 786 | . | 10 | 23 | 56*
C=C(C)c1cccc(C(C)(C)NC(=O)Nc2ccc(Cl)cn2)c1 | -27 | . | 0 | . | 65*
C=CCNC(=O)c1cc(-c2ccc3c(c2)OCO3)on1 | 43* | . | . | -3 | -29
CCN(CC)S(=O)(=O)c1cccc(C(=O)Nc2ccc(C#N)cc2)c1 | . | . | -1 | . | 57*
COc1cc(NC(=O)CN2CCCCCC2)cc(OC)c1 | 1 | . | 1 | 3 | 0
N#CCCn1cc(/C=C(\C#N)c2nc3ccccc3s2)c(-c2ccc(F)cc2)n1 | 50* | -7 | . | . | -72
C[C@@H]1CN([C@H](C)CO)C(=O)c2cccc(NC(=O)c3cnccn3)c2O[C@H]1CN(C)S(=O)(=O)c1ccc(Cl)cc1 | 18 | 1 | . | . | 30[16.7 µM]
Nc1nnc(SC2CC(=O)N(c3ccccc3)C2=O)s1 (stereo not given) | . | 9 | -4 | . | 58*
Nc1n[nH]c(S(=O)(=O)CCCc2ccccc2)n1 | . | -4 | -2 | . | .
CCOC(=O)[C@]12CCC=C1N(Cc1ccc3c(c1)OCO3)C(=O)[C@H](CC(=O)NCC13CC4CC(CC(C4)C1)C3)C2 | -24 | . | . | 0 | 77*
O=C(C[C@H]1C=C[C@H](NC(=O)Nc2ccccc2F)[C@H](CO)O1)NCc1ccc(Cl)cc1 | 14 | -2 | . | -1 | 12[16.7 µM]
CC(=O)Nc1ccc(NC(=O)CN(c2ccc(C34CC5CC(CC(C5)C3)C4)cc2)S(C)(=O)=O)cc1 | -5 | 4 | 2 | . | 93*
CCc1ccc(OCC(=O)NC(=S)Nc2ccc(C(C)=O)cc2)c(Br)c1 | 8 | -1 | -3 | 0 | .
SMILES | INS-1E GSIS act | PGC1a acetyl inh | NSD2 HMT inh | AF4-AF9 inh | Env fusion inh
Cc1cc(C(F)F)n2ncc(C(=O)NCCc3ccc(Cl)cc3)c2n1 | . | -7 | 0 | . | -142
Cc1ccc(NC(=O)N(CCCN2CCOCC2)Cc2cccnc2)cc1C | -5 | 2 | . | 39* | -19
CO[C@H]1CN(C)C(=O)c2ccc(NC(=O)Nc3cccc(F)c3)cc2OC[C@H](C)NC[C@H]1C | 18 | -8 | . | 2 | 75*[16.7 µM]
C[C@H]1CN([C@@H](C)CO)C(=O)c2cc(NC(=O)Nc3ccc4c(c3)OCO4)ccc2O[C@H]1CN(C)S(=O)(=O)c1cccs1 | -6 | -2 | . | 5 | 57*[16.7 µM]
O=C(O)CCCc1ccc2c(c1)CCc1ccccc1-2 | 12 | . | . | -1 | 63*
COc1ccc(NC(=O)c2sc3nc(C)nc(N4CCOCC4)c3c2C)c(OC)c1 | 15 | -5 | -1 | -3 | 5
CCOC(=O)C1CCCN(C(=O)CSc2ccc(Br)cc2)C1 (stereo not given) | . | 78* | -10 | . | .
c1ccc(-n2nnnc2Sc2ncnc3sc4c(c23)CCCC4)cc1 | 2 | 3 | -3 | . | 32
Cc1noc(/C=C/N(C)C)c1S(=O)(=O)N(C)CC(=O)NC1CCCCC1 | . | 43* | 3 | . | .
Cc1ccc(S(=O)(=O)N2C[C@@H]3N[C@H](C2)C3c2ccc(/C=C/c3ccccc3)cc2)cc1 (stereo not given in full) | 502*! | -37 | . | 4 | .
COc1ccc(NC(=S)NC23CN4CN(CN(C4)C2)C3)cc1 | 9 | 6 | 0 | . | -18
C#CCOCCOCCOCCNc1nc(N2CCN(C(=O)C([C@@H](C)O)n3cc([C@@H](N)CCCCN)nn3)CC2)nc(N2CCN(C(=O)[C@H](CCC(=O)O)n3cc([C@@H](N)CCCCN)nn3)CC2)n1 (stereo not given in full) | 10 | . | . | 17 | -8
CCc1ccc(C(O)c2ncc(-c3cccc(F)c3)[nH]2)cc1 (stereo not given) | -7 | -2 | 1 | 2 | 16
CC(C)C1CC(CCNCc2ccc3c(c2)OCO3)(c2ccccc2)CCO1 (stereo not given) | -22 | -14 | 3 | 5 | -9
Cc1ccc(Cl)cc1NC(=O)COC(=O)c1ccc(CN2CCCC2=O)cc1 | 5 | . | 4 | -3 | .
O=C(NCc1cccs1)c1nc2c(nnn2Cc2ccccc2Cl)c(=O)[nH]1 | . | 32 | . | . | 111*
COC(=O)c1ccc(C(=O)NC2CCCc3c2cnn3-c2ccc(C)c(C)c2)cc1 (stereo not given) | -26 | 9 | -4 | 1 | 72*
COC(=O)c1cc2oc(C)cc2n1CC(=O)N(C)c1ccccc1 | -3 | 2 | -1 | 8 | 19
Cc1nc2ccc(NS(=O)(=O)c3ccc(C)c(C)c3)cc2s1 | . | -8 | 3 | . | 71*
CCOC(=O)c1nn(-c2ccc(F)cc2)c2nc(Nc3ccccc3)cc(=O)n12 | -5 | . | -2 | . | .
COc1cccc(NC(=O)N2[C@@H](CO)[C@@H](c3ccccc3)[C@@H]2CNC(C)C)c1 | -13 | -9 | . | 1 | .
Cc1ccc2c(c1)CC1(CN2C)C(=O)OC2(CCCCC2)OC1=O | . | 8 | 0 | . | -22
COc1ccc(NC(=O)c2ccccc2NC(=O)CN2CCCCCC2)cc1 | 8 | 3 | 0 | 28* | 4
CCn1c(=NC(=O)CS(=O)(=O)c2ccccc2)sc2cccc(OC)c21 | -40 | . | 2 | -1 | 57*
Cc1cccc(CS(=O)(=O)c2ncc(Cl)c(C(=O)Nc3nnc(C(C)C)s3)n2)c1 | . | . | 1 | . | .
CN1CCN(CCCNC(=O)c2ccc(/C=C3\Oc4ccccc4N(Cc4ccccc4F)C3=O)cc2)CC1 | 93* | . | -23 | 3 | 2
C[C@@H]1CN([C@H](C)CO)C(=O)c2cc(N(C)C)ccc2O[C@H]1CN(C)Cc1ccc(Oc2ccccc2)cc1 | -24 | -13 | . | 40* | 19[16.7 µM]
C/C(N)=C(/C#N)C(=O)CSc1nc(C2CCCCC2)n(-c2ccccc2)n1 | 2 | -2 | -6 | 3 | 67*!

Assay outcomes as filed in PubChem BioAssay.
